According to PubChem BioAssay AID449739 (Vanderbilt High Throughput Screening Facility, 2010):
Screen size: about 100,000 compounds; about 4,200 (4.2%) were called active. This is one part of a sample in which actives are shown more often than they occur. A number with no mark means an inactive call.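 How the source made its calls: active means single-dose well whose peak fluorescence ratio is a statistical outlier from its plate by either plate-standardised score or position-corrected B-score; inactive means the rest.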

Target: Voltage-dependent T-type calcium channel subunit alpha-1H (Homo sapiens) (UniProt O95180)
Experiment: Cav3.2 calcium influx blockers – cell-based, Fluo-4 calcium fluorescence, FDSS, MLSMR library, primary screen (AID 449739)
Conditions: Cav3.2-expressing cells, at 10 µM, hits give low values

Chain of Voltage-dependent T-type calcium channel subunit alpha-1H (Homo sapiens) (O95180 whole entry, looked up): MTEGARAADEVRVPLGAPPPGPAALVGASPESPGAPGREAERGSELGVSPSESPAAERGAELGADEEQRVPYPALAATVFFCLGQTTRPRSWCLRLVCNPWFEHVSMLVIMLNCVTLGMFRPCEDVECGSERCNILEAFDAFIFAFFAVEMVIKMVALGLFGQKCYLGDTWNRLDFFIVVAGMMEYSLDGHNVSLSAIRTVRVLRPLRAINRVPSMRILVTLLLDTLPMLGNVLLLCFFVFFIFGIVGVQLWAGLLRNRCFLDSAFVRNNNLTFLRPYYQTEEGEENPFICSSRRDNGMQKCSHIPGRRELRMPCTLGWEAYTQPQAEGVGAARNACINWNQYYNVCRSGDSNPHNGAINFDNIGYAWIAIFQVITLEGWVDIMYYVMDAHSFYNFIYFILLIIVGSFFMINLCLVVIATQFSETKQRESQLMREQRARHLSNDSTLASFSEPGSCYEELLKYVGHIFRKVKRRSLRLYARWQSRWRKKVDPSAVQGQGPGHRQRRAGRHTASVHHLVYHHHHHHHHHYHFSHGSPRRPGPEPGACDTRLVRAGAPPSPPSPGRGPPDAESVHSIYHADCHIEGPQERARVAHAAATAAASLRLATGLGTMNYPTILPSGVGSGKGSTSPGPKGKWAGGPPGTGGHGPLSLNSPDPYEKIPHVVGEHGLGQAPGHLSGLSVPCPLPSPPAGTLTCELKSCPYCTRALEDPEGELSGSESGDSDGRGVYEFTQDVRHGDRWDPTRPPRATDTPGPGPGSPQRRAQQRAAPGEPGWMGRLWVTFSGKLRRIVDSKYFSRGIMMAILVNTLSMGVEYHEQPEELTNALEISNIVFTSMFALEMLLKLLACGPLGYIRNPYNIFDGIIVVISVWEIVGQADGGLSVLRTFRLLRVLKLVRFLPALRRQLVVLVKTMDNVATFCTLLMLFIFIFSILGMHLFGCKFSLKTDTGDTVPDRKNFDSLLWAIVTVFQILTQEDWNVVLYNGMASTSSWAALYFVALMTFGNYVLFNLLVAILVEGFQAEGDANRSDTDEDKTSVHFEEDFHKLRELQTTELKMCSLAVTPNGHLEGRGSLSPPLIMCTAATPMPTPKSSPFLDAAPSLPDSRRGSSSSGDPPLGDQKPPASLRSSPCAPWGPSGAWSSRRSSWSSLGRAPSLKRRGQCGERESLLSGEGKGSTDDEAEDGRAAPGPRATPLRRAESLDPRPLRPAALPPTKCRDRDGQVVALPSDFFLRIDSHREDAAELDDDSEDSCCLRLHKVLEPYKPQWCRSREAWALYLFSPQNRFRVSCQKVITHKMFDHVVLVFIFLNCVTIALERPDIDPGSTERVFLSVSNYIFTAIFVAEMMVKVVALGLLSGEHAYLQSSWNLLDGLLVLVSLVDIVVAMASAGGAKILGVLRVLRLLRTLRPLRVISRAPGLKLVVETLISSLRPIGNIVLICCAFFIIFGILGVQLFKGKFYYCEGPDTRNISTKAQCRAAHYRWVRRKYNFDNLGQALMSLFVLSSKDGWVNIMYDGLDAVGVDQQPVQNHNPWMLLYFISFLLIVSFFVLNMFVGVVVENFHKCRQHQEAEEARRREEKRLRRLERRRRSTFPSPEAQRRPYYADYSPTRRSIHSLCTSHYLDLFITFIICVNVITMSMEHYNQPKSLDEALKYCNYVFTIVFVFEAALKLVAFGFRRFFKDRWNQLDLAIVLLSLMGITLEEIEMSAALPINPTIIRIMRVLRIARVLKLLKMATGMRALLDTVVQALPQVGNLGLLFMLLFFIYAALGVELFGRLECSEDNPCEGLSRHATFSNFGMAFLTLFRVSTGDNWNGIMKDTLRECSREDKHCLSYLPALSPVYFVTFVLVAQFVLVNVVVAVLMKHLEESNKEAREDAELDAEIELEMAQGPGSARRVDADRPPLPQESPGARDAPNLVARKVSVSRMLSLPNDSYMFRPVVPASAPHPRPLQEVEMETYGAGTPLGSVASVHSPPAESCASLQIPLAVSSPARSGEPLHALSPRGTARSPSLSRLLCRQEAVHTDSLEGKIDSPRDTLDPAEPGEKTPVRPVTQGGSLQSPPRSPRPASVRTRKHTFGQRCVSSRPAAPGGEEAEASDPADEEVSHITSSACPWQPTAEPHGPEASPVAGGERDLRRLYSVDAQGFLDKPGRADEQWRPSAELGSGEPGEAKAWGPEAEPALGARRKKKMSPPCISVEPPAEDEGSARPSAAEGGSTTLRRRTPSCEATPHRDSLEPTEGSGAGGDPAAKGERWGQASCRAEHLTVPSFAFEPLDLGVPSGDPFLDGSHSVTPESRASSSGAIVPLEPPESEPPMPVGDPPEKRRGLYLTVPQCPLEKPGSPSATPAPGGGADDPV

Row | SMILES | B-score
1 | CC1=NN(Cc2ccccc2)C(=O)/C1=C/c1ccc(N(C)C)cc1 | -2.13
2 | COc1ccc(CCNC(=O)CCCCn2c(=O)[nH]c3ccccc3c2=O)cc1OC | 0.545
3 | CC(C)=CCC/C(C)=C/C(=O)O | 0.444
4 | CCCC(=O)Nc1nc2ccc(NC(=O)c3cccnc3)cc2s1 | -0.392
5 | CONC(=O)c1cc(OCC(F)(F)F)ccc1OCC(F)(F)F | 0.627
6 | NC(=O)CC(NC(=O)Cc1cccc2ccccc12)c1ccc(NCc2cc(F)ccc2F)c([N+](=O)[O-])c1 (stereo not drawn) | -0.287
7 | CC(C)(C)c1ccc(C(=O)NNC(=O)Cc2ccccc2)cc1 | 0.185
8 | COC(=O)c1ccccc1OCC(=O)N1CCN(c2ccc(Cl)cc2)CC1 | -1.9
9 | CCCCOc1ccc(N(CC(=O)NCC2CCCO2)C(=O)CCC(=O)Nc2cc(C)ccn2)cc1 (stereo not drawn) | -9.41 (active)
10 | COC(=O)C(C)n1cnc2c(nnn2-c2cccc(Cl)c2)c1=O (stereo not drawn) | -0.438
11 | COP1(=O)C[C@@H](O)[C@@H](O)[C@@H](COCc2ccccc2)O1 (stereo partly drawn) | 0.634
12 | COC(=O)c1sccc1NC(=O)CCC1CCCC1 | -0.847
13 | Cc1ccccc1OCC(=O)NCC(=O)OCC(=O)c1ccc2ccccc2c1 | -0.0134
14 | COc1cnc(SCc2ccc(Cl)c(Cl)c2)nc1Cl | -1.35
15 | O=C(CSc1nc2ccccc2o1)N1CCN(c2ccccc2)CC1 | -0.102
16 | CC(NC(=O)Nc1ccccc1)C(c1cccs1)N1CCN(c2ccccc2)CC1 (stereo not drawn) | -0.634
17 | COc1cccc(N2CCN(C(=O)Nc3ccc4c(c3)NC(=O)CO4)CC2)c1 | -0.0474
18 | COc1cccc(/C=N/NC(=O)c2cccc([N+](=O)[O-])c2)c1OS(=O)(=O)c1ccc(C)cc1 | -6.01 (active)
19 | CCOC(=O)C1C(=O)NCC1c1ccccc1 (stereo not drawn) | 0.378
20 | C/C=C(/C)C(=O)Nc1cccc(C2=NOC3(C2)C[C@@H](C(N)=O)N(C(=O)C2(C)CC2)C3)c1 (stereo partly drawn) | -0.695

Row | SMILES | B-score
21 | CCCCNC(=O)c1onc(CSc2cccc(OC)c2)c1C(=O)O | -0.115
22 | N#Cc1nc(COc2ccc(-c3ccccc3)cc2)oc1NCc1cccnc1 | -1.76
23 | CCOc1ccc2nc(N3CCCN(C(=O)Nc4ccccc4C)CC3)c(C#N)cc2c1 | -4.45 (active)
24 | CCOC(=O)Cc1csc(NC(=O)C(C)(C)C)n1 | 0.211
25 | CC(=O)n1cc([C@@H]2C=C(C(=O)N3CCN(Cc4ccc5c(c4)OCO5)CC3)O[C@H](OCc3ccc(CO)cc3)C2)c2ccccc21 | -1.49
26 | Cc1ccc(-c2nc3ccccc3[nH]2)cc1NC(=O)c1sc2ccccc2c1Cl | -3.3
27 | COc1ccccc1NC(=O)[C@H](COCc1ccccc1)NC(=O)OC(C)(C)C | -4.41 (active)
28 | COC(=O)CNC(=O)c1ccccc1[N+](=O)[O-] | 2.22
29 | O=C(Cc1ccc(-n2c(=O)c3sccc3n(Cc3ccc(F)cc3)c2=O)cc1)NCc1ccco1 | -0.875
30 | O=C1N[C@@H](Cc2ccccc2)C(=O)N2[C@@H]3N(S(=O)(=O)c4ccc(F)cc4)c4ccccc4[C@]3(Br)C[C@@H]12 | 0.27
31 | CCO[C@H]1OC(C(=O)NCc2ccccc2)=C[C@@H](c2coc3ccccc3c2=O)[C@@H]1CCCO | 0.119
32 | CCN(CC)S(=O)(=O)c1cc([N+](=O)[O-])ccc1NNC(=O)Nc1ccccc1 | -4.53 (active)
33 | N#Cc1cc([N+](=O)[O-])ccc1Oc1cccc(/C=N/NC(=O)c2ccc(Cl)cc2)c1 | -0.086
34 | Cc1ccc(C(=O)Nc2ccc3c(c2)OCO3)cc1S(=O)(=O)N1CCCCC1 | -5.28 (active)
35 | COCCN1C(=O)N[C@@H](CCc2ccccc2)[C@H](C(C)=O)[C@H]1C | 0.713
36 | CN1/C(=c2/s/c(=C3/C(=O)N(c4ccccc4)NC3=Nc3ccccc3)n(C)c2=O)C(C)(C)c2ccccc21 | -2.19
37 | CCOc1ccc(C(C)C)cc1S(=O)(=O)n1nc(C)cc1C | -4.23 (active)
38 | CCCCc1nc2ccccc2c(=O)n1NC(=O)c1c(O)c2cccc3c2n(c1=O)CC3 | -7.27 (active)
39 | O=C(CCCn1c(SCC(=O)c2ccc(F)cc2)nc2ccccc2c1=O)NCc1ccco1 | -2.82
40 | CCCCCCn1c(CN2CCCC(C)C2)nc2c1c(=O)n(C)c(=O)n2C (stereo not drawn) | -3.75 (active)

Row | SMILES | B-score
41 | Cc1ccccc1N/N=C/c1ccc(N2CCOCC2)cc1 | 0.0508
42 | COC(=O)C(NC(=O)c1ccc(OC)cc1)(Nc1ncc(S(=O)(=O)c2ccc([N+](=O)[O-])cc2)s1)C(F)(F)F (stereo not drawn) | -8.97 (active)
43 | CC1CCCN(Cc2nc3c(c(=O)n(C)c(=O)n3C)n2CC(=O)c2ccccc2)C1 (stereo not drawn) | -0.792
44 | Cc1ccccc1-c1nc(CS(=O)(=O)CC(=O)N2CCc3ccccc3C2)c(C)o1 | -4.63 (active)
45 | Cc1cccc(N2CCN(C(c3ccc(N(C)C)cc3)c3nnnn3C(C)(C)C)CC2)c1C (stereo not drawn) | -3.44
46 | CC(=O)Nc1ccn(Cc2c(F)cccc2Cl)n1 | -0.881
47 | C/C=C\C=C\C(=O)N1CC2(CC(c3cccc(NC(=O)/C(C)=C\C)c3)=NO2)C[C@H]1C(N)=O (stereo partly drawn) | 0.133
48 | Cn1c(=N)n(CC(O)c2ccccc2)c2ccccc21 (stereo not drawn) | 0.141
49 | CCOC(=O)/C=C/c1ccc(C(F)(F)F)cc1S(=O)(=O)NC(C)(C)C | 0.0548
50 | Cc1cccc(NC(=O)C(C)N2C(=O)C3C4CC(C(Br)C4Br)C3C2=O)c1 (stereo not drawn) | -4.83 (active)
51 | O=C(CN1CCN(S(=O)(=O)c2ccc(F)cc2)CC1)Nc1ccccc1F | 0.623
52 | CCn1c(=O)cc(OCC(=O)NCCCN2CCN(c3cccc(Cl)c3)CC2)c2ccccc21 | 0.375
53 | CCOC(=O)/C=C/CN(C(=O)OC(C)(C)C)S(=O)(=O)N1CC=CC1 | 0.152
54 | O=C(CSCc1ccccc1Cl)NNC(=O)c1ccccc1 | -0.234
55 | COc1cc(Br)cc(/C=N/c2ncn[nH]2)c1O | -3.11 (active)
56 | COc1ccc(NS(=O)(=O)c2ccc(NC(=S)NC(=O)CC(C)C)cc2)cc1 | -2.74
57 | O=[N+]([O-])c1ccc(NCCCN2CCOCC2)c(Cl)c1 | 0.715
58 | COc1ccc(C#Cc2c(-c3ccc(OC)cc3)oc3ccc(-c4ccc5c(c4)OCO5)cc23)cc1 | -2.98
